Laboratory results published in the supplement of paper PMC8728848.
The entries come from a sample that favours the strongest signals as a whole.

Key:
Assay in all cases: glycan array binding signal (z-score within array); higher = stronger binding
[1] = tested on: Gal(b1-3)[Fuc(a1-4)]GlcNAc(b1-3)Gal(b1-4)[Fuc(a1-3)]GlcNAc; conditions: glycan notation: IUPAC condensed, linker removed
How it was run: (§1)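 Glycan array data were curated from 3228 arrays in the Consortium for Functional Glycomics database and kept only where the protein sequence was available. Glycan names were converted to IUPAC-condensed notation, and columns mapping to the same glycan were averaged. The binding signal is a within-array Z-score, averaged across arrays of the same protein sequence at different concentrations or buffers and across linkers. Negative Z-scores can be read as non-binding.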

[2] = tested on: Gal(b1-3)[Neu5Ac(a2-6)]GlcNAc(b1-6)Gal(b1-4)Glc; conditions: glycan notation: IUPAC condensed, linker removed
How it was run: as §1

[3] = tested on: Gal(b1-3)[Fuc(a1-4)]GlcNAc(b1-2)Man(a1-3)[Gal(b1-3)[Fuc(a1-4)]GlcNAc(b1-2)Man(a1-6)]Man(b1-4)GlcNAc(b1-4)GlcNAc; conditions: glycan notation: IUPAC condensed, linker removed
How it was run: as §1

[4] = tested on: Gal(b1-3)GlcNAc(b1-3)GalNAc; conditions: glycan notation: IUPAC condensed, linker removed
How it was run: as §1

Gal(b1-3)GlcNAc6S = conditions: glycan notation: IUPAC condensed, linker removed
How it was run: as §1

[5] = tested on: Gal(b1-4)GlcNAc(b1-2)Man(a1-3)Man(b1-4)GlcNAc(b1-4)GlcNAc; conditions: glycan notation: IUPAC condensed, linker removed
How it was run: as §1

[6] = tested on: Gal(b1-3)[Fuc(a1-4)]GlcNAc(b1-3)Gal(b1-3)[Fuc(a1-4)]GlcNAc; conditions: glycan notation: IUPAC condensed, linker removed
How it was run: as §1

[7] = tested on: Gal(b1-3)[Fuc(a1-4)]GlcNAc; conditions: glycan notation: IUPAC condensed, linker removed
How it was run: as §1

[8] = tested on: Gal(b1-3)[GlcNAc(b1-6)]GalNAc; conditions: glycan notation: IUPAC condensed, linker removed
How it was run: as §1

[9] = tested on: Gal(b1-3)[Neu5Ac(a2-6)]GlcNAc(b1-4)Gal(b1-4)Glc; conditions: glycan notation: IUPAC condensed, linker removed
How it was run: as §1

Gal(b1-3)GlcNAc = conditions: glycan notation: IUPAC condensed, linker removed
How it was run: as §1

[10] = tested on: Gal(b1-4)GalNAc(a1-3)[Fuc(a1-2)]Gal(b1-4)GlcNAc; conditions: glycan notation: IUPAC condensed, linker removed
How it was run: as §1

Gal(b1-4)Gal = conditions: glycan notation: IUPAC condensed, linker removed
How it was run: as §1

Gal(b1-4)Glc6S = conditions: glycan notation: IUPAC condensed, linker removed
How it was run: as §1

[11] = tested on: Gal(b1-3)GlcNAc(b1-3)Gal(b1-4)Glc; conditions: glycan notation: IUPAC condensed, linker removed
How it was run: as §1

[12] = tested on: Gal(b1-3)[Fuc(a1-4)]GlcNAc(b1-2)Man(a1-3)[Gal(b1-3)[Fuc(a1-4)]GlcNAc(b1-2)Man(a1-6)]Man(b1-4)GlcNAc(b1-4)[Fuc(a1-6)]GlcNAc; conditions: glycan notation: IUPAC condensed, linker removed
How it was run: as §1

[13] = tested on: Gal(b1-4)GlcNAc(b1-2)Man(a1-3)[Gal(b1-4)GlcNAc(b1-2)Man(a1-6)][Gal(b1-4)GlcNAc(b1-4)]Man(b1-4)GlcNAc(b1-4)[Fuc(a1-6)]GlcNAc; conditions: glycan notation: IUPAC condensed, linker removed
How it was run: as §1

[14] = tested on: Gal(b1-3)[Fuc(a1-4)]GlcNAc(b1-2)Man; conditions: glycan notation: IUPAC condensed, linker removed; mutation: R125K
How it was run: as §1

[15] = tested on: Gal(b1-4)GlcNAc(b1-2)Man(a1-3)[Gal(b1-4)GlcNAc(b1-2)Man(a1-6)]Man(b1-4)GlcNAc(b1-4)[Fuc(a1-6)]GlcNAc; conditions: glycan notation: IUPAC condensed, linker removed
How it was run: as §1

[16] = tested on: Gal(b1-3)[Fuc(a1-4)]GlcNAc(b1-3)Gal(b1-4)GlcNAc; conditions: glycan notation: IUPAC condensed, linker removed
How it was run: as §1

Sequence of PILRb (Mus musculus), Q2YSF2 (Q2YSF2 entry or part of it): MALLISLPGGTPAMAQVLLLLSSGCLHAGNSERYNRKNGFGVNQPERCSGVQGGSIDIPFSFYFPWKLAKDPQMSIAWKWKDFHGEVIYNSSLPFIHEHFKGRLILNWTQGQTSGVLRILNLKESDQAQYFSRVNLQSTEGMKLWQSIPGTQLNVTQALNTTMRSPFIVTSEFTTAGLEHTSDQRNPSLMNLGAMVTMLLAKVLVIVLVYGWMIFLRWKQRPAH
Sequence of Aggrecan (Rattus norvegicus), NP_071526 (chain, as listed by the source): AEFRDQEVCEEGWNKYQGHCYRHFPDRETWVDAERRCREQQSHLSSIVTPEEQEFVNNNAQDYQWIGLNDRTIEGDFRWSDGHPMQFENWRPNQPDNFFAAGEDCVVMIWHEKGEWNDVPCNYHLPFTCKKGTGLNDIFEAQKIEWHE
Sequence of Avaren (Actinomycete K97) (chain, as listed by the source): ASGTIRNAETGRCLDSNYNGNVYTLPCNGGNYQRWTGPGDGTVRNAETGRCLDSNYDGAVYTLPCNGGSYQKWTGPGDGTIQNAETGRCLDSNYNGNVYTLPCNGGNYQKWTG
Sequence of Regenerating Gene IV (Homo sapiens), Q9BYZ8 (Q9BYZ8 whole entry, looked up): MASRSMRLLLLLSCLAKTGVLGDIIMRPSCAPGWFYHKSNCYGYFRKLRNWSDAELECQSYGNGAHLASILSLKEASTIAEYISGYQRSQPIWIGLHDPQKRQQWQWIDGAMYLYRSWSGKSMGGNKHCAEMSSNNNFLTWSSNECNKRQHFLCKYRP
Sequence of CHI3L1 (Homo sapiens), P36222 (P36222 whole entry): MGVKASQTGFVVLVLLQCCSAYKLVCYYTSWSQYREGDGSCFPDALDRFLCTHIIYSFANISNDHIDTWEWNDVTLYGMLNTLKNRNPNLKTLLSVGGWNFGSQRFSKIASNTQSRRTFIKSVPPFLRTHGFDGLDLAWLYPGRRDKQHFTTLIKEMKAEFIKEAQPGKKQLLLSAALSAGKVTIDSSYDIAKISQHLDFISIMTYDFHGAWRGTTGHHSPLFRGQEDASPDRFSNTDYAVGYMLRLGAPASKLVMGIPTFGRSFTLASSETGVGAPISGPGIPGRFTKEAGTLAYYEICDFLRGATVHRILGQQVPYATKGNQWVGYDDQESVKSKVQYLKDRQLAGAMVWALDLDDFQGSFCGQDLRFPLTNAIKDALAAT
Sequence of 6RG (Lolium perenne) (chain, as listed by the source): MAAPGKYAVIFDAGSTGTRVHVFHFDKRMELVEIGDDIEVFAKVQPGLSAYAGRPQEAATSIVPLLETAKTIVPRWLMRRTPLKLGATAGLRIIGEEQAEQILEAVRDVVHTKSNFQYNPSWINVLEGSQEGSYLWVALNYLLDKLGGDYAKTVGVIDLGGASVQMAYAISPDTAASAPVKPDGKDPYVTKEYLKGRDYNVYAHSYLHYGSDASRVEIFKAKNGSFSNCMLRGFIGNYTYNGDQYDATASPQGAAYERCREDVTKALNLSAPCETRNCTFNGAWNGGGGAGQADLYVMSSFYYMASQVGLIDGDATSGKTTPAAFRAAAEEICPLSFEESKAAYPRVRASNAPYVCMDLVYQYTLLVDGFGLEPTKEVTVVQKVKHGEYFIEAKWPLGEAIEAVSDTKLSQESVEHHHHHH
Sequence of C3b (Homo sapiens), P01024 (P01024 23-667): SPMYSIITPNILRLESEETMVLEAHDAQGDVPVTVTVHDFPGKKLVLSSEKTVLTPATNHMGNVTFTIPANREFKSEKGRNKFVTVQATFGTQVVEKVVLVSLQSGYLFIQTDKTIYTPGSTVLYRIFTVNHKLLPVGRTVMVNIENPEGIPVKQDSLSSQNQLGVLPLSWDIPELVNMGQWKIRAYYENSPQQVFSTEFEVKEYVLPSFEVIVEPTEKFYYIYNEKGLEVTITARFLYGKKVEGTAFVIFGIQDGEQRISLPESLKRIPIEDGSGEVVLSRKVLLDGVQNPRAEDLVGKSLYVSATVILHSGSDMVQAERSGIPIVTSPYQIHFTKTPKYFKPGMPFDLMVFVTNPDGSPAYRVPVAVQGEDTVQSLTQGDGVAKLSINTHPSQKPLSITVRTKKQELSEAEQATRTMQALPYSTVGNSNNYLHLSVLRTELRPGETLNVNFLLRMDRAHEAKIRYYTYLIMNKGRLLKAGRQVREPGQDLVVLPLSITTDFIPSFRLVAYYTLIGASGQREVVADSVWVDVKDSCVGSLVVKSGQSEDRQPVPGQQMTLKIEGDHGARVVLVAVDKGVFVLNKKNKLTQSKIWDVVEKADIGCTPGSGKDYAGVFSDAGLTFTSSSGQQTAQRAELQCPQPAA
Sequence of Neurocan (Homo sapiens), O14594 (O14594 other isoform, or with tags, fused parts or gaps): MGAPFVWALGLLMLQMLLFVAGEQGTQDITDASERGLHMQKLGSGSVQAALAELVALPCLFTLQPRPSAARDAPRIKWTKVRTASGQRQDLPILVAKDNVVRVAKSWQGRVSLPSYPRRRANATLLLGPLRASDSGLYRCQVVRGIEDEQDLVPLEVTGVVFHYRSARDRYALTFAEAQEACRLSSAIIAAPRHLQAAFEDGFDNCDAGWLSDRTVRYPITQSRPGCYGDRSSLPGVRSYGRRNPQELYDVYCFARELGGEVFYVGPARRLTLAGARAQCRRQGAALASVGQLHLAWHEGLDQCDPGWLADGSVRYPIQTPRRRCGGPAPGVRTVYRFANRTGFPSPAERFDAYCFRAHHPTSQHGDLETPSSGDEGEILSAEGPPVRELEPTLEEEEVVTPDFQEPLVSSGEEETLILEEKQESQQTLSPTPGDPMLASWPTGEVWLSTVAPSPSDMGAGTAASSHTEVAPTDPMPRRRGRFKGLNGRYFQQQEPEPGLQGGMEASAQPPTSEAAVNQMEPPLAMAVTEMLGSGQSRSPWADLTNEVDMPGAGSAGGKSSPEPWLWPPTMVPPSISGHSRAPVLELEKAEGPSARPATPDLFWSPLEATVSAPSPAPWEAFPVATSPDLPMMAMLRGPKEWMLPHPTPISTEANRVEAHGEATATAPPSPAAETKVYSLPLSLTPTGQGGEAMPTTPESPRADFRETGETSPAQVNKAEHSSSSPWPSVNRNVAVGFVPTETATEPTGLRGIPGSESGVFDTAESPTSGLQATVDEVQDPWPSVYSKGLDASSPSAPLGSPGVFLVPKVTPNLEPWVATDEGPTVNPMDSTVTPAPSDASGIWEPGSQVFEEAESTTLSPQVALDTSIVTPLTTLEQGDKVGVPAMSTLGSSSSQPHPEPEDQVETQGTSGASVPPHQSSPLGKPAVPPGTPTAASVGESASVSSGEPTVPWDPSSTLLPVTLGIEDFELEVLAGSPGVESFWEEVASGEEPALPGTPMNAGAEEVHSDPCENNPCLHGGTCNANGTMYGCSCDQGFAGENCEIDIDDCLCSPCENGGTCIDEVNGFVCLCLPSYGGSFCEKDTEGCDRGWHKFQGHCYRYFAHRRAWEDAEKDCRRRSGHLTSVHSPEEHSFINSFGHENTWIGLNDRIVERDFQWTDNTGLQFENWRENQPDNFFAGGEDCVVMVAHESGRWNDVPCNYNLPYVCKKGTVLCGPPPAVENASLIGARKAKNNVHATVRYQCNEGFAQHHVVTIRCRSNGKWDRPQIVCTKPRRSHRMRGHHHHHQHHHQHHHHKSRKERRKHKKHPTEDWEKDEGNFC
Sequence of PILRa (Mus musculus), Q2YSF3 (Q2YSF3 entry or part of it): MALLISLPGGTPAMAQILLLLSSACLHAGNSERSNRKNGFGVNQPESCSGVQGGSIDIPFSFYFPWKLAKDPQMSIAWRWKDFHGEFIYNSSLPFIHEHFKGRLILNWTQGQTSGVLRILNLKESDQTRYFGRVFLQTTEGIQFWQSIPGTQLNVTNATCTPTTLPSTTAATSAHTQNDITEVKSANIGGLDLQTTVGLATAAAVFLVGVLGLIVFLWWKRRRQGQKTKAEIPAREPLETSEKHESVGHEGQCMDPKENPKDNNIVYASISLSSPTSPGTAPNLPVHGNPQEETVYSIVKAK
Sequence of 6RG (Lolium perenne), B9U140 (B9U140 entry or part of it): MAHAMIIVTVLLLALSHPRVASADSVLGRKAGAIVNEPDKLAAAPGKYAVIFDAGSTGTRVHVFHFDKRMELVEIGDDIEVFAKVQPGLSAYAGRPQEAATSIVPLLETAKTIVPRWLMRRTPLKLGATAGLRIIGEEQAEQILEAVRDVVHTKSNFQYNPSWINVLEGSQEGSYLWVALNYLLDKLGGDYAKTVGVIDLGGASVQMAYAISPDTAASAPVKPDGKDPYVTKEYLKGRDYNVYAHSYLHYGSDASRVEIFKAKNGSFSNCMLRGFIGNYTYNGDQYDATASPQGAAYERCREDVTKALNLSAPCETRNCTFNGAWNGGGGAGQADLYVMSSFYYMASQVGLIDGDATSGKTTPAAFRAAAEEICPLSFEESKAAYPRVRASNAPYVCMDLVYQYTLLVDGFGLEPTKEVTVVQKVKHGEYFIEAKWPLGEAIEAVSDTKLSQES
Sequence of wLAT-1A (Homo sapiens), Q01650 (Q01650 whole entry): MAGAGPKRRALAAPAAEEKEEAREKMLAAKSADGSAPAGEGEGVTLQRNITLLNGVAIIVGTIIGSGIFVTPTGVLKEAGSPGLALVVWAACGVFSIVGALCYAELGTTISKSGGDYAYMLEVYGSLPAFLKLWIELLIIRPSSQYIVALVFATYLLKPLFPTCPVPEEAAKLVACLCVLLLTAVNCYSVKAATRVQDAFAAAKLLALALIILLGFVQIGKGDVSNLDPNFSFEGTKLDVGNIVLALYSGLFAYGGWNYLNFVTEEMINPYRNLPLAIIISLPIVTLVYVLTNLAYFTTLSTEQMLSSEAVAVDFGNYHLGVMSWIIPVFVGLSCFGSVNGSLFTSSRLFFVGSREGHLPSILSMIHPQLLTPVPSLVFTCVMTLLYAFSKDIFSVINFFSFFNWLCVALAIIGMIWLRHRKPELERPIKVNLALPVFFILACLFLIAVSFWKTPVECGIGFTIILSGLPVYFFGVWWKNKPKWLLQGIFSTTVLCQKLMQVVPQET

SRLC (Mus musculus), Q8VIF6
glycan array binding signal (z-score) [1]: 4.49

6RG (Lolium perenne), B9U140
glycan array binding signal (z-score) [2]: -0.249

PILRa (Mus musculus), Q2YSF3
glycan array binding signal (z-score) [3]: 0.063

CHI3L1 (Homo sapiens), P36222
glycan array binding signal (z-score) [4]: -0.129
glycan array binding signal (z-score) (Gal(b1-3)GlcNAc6S): 0.72
glycan array binding signal (z-score) [5]: -0.118

C3b (Homo sapiens), P01024
glycan array binding signal (z-score) [6]: 0.483
glycan array binding signal (z-score) [7]: 0.283

HARE (Homo sapiens), Q8WWQ8
glycan array binding signal (z-score) [8]: -0.451
glycan array binding signal (z-score) [9]: 1.92

PILRb (Mus musculus), Q2YSF2
glycan array binding signal (z-score) (Gal(b1-3)GlcNAc): -0.113
glycan array binding signal (z-score) [10]: -0.547
glycan array binding signal (z-score) (Gal(b1-4)Gal): 0.167
glycan array binding signal (z-score) (Gal(b1-4)Glc6S): 1.22

Avaren (Actinomycete K97)
glycan array binding signal (z-score) [11]: 0.952
glycan array binding signal (z-score) [12]: 1.53
glycan array binding signal (z-score) [13]: -0.121

wLAT-1A (Homo sapiens), Q01650
glycan array binding signal (z-score) [10]: -0.62

Aggrecan (Rattus norvegicus), NP_071526
glycan array binding signal (z-score) [11]: 0.002
glycan array binding signal (z-score) [6]: 0.137
glycan array binding signal (z-score) [7]: 4.94
glycan array binding signal (z-score) [2]: -0.144

Siglec-8 (Homo sapiens), Q9NYZ4
glycan array binding signal (z-score) [14]: 0.797
glycan array binding signal (z-score) ([7]; mutation: R125K): -0.408
glycan array binding signal (z-score) [5]: -0.306
glycan array binding signal (z-score) [15]: -0.08
glycan array binding signal (z-score) ([13]; mutation: R125K): -0.535

Regenerating Gene IV (Homo sapiens), Q9BYZ8
glycan array binding signal (z-score) [6]: -0.411
glycan array binding signal (z-score) [16]: -0.208
glycan array binding signal (z-score) (Gal(b1-4)Glc6S): 2.4

6RG (Lolium perenne)
glycan array binding signal (z-score) [11]: 6.36
glycan array binding signal (z-score) [8]: -0.16
glycan array binding signal (z-score) [2]: 4.25

Neurocan (Homo sapiens), O14594
glycan array binding signal (z-score) [6]: 2.48
glycan array binding signal (z-score) [5]: 0.015

MpAFP RI GFP (Marinomonas primoryensis)
glycan array binding signal (z-score) [12]: 2.74
glycan array binding signal (z-score) [1]: -0.369
glycan array binding signal (z-score) [8]: -0.258
glycan array binding signal (z-score) (Gal(b1-4)Gal): -0.4
